AC50 and outcome data for 38 compounds are collected here from PubChem BioAssay (EPA / NIEHS).

Where “and” joins values, the source holds several entries; their conditions need not be identical. Equal entries are not always repeated. Some compounds were tested as several samples or in several runs, with calls that do not always agree. Calls of active or inactive are those of the source. How the source made its calls: active means hit-call score of the fitted dose curve at least 0.9, where 1 is the maximum; inactive means score below 0.9.

Read-out in this assay: Collagen III, COL3A1 (gene 1281)
In words: BSK_hDFCGF_CollagenIII: BioMAP Diversity Plus: hDFCGF Assay for Collagen III Biomarker Activity (AID 2283056). Particulars: primary human foreskin fibroblasts; actives raise or lower the signal. How it is done: BSK_hDFCGF is a cell-based, multiplexed-readout assay that uses foreskin fibroblast, a human skin primary cell, with measurements taken at 24 hours after chemical dosing in a 96-well plate.BSK_hDFCGF_CollagenIII is an assay component measured in the BSK_hDFCGF assay. It measures Collagen antibody related to regulation of gene expression using ELISA technology.Data from the assay component BSK_hDFCGF_CollagenIII was analyzed into 1 assay endpoint. This assay endpoint, BSK_hDFCGF_CollagenIII, was analyzed with bidirectional fitting relative to DMSO as the negative control and baseline of activity. Using a type of binding reporter, gain or loss-of-signal activity can be used to understand changes in the signaling as they relate to the gene COL3A1. Furthermore, this assay endpoint can be referred to as a primary readout, because this assay has produced multiple assay endpoints where this one serves a signaling function. To generalize the intended target to other relatable targets, this assay endpoint is annotated to the cell adhesion molecules intended target family, where the subfamily is collagen.
The levels of cell surface (or secreted, indicated by the prefix "s") biomarker endpoints were measured by ELISA. Overt cytotoxicity to cells in confluent adherent cultures (all systems other than the BT system) was assessed by measuring total protein levels using sulforhodamine B (SRB) staining in parallel cultures at the time of biomarker measurements, indicated as SRB endpoints. For proliferation assays for adherent cell types, individual cell types are cultured at sub-confluence and relative cell numbers quantified by SRB staining at time points optimized for each system (48 h: 3C and CASM3C systems; 72 h: BT and HDF3CGF systems; 96 h: SAg system). SRB was performed by staining cells with 0.1% SRB after fixation with 10% TCA and reading wells at 560 nm.Viability and proliferation of PBMC (T cells) was quantified by Alamar Blue reduction for the SAg and BT systems. For PBMC viability (referred to as PBMC Cytotoxicity within the assay endpoint names), cells were plated (75,000/well in a 96-well plate) and then chemical samples added for 1 h before addition of activators, SEB and TSST-1 (20 ng/mL final concentration each). Cells were incubated for 90 h. Then, Alamar Blue (20 uL/well) (Invitrogen, Cat DAL1100) was added for 6 h, and the plates were read with a fluorescence microplate reader at 546/580 nm (excitation/emission). For PBMC proliferation, cells were plated and activated as above but incubated for only 16 h prior to addition of Alamar Blue. Plates were read after 6 h.
What is called AC50 is the concentration giving half of the maximal activity seen. As to `Oc1ccc(C2(c3ccc(O)cc3)c3ccccc3-c3ccccc32)cc1`, the AC50 was 2.68 µM (active) and 2.27 µM (active). Still for that read-out and setting: as for `COC(C)(C)CCC[C@H](C)C/C=C/C(C)=C/C(=O)OC(C)C`, the figure is 16.6 µM (active); as for `O=C1C=CC(=O)C=C1`, 20 µM (active). `Cc1ccc(OP(=O)(Oc2ccc(C)cc2)Oc2ccc(C)cc2)cc1` (tested in a mixture with another compound): the AC50 is 12.9 µM (active). As for `O=[N+]([O-])O`, the result was inactive. On to `CCC(C)c1cc([N+](=O)[O-])cc([N+](=O)[O-])c1OC(=O)C=C(C)C` (centres undefined), for which the AC50 was 5.31 µM (active). Take `CCCC[N+](CCCC)(CCCC)CCCC`: the result was inactive. Turning to `C=CCN(CC=C)C(=O)C(Cl)Cl`, the result was inactive. Regarding `CC(C)CCCCCCCOC(=O)c1ccccc1C(=O)OCCCCCCCC(C)C`, the result was inactive. With `Oc1cc(Cl)ccc1Cl`, the outcome was inactive. As for `O=C(CCl)c1ccccc1`, the AC50 was 4.85 µM (active). Turning to `[Cd+2].[Cl-].[Cl-]`, the AC50 is 3.57 µM (active) and 4.55 µM (active). Consider `CCc1cc(C)cc(CC)c1-c1c(OC(=O)C(C)(C)C)n2n(c1=O)CCOCC2`, for which the outcome was inactive. As to `O=[N+]([O-])C=Cc1ccccc1`, the AC50 was 33.1 µM (active). Regarding `Clc1ccc(-c2ccccc2)cc1`, the result was inactive.

As for `O=S(=O)(c1ccccc1)c1ccccc1`, the result was inactive. As for `CC(C)(C)C(=O)CCl`, the outcome was inactive. Same read-out and setting: as for `O=P1(NCCCl)OCCCN1CCCl` (centres undefined), the entry is “inactive”. With `CC(C)(C)C(O)C(Oc1ccc(-c2ccccc2)cc1)n1cncn1` (centres undefined), the AC50 is 24.9 µM (active).

For the compound `O=C(O)CCCc1ccc(N(CCCl)CCCl)cc1`, the result was inactive and the AC50 is 20 µM (active). As for `CC(C)(c1cc(Cl)c(O)c(Cl)c1)c1cc(Cl)c(O)c(Cl)c1`, the AC50 is 29.6 µM (active). On to `O=[N+]([O-])c1ccc(Cl)cc1`, for which the result was inactive. As to `CC(C)CCCCCCCOP(=O)(Oc1ccccc1)Oc1ccccc1`, the AC50 was 5.29 µM (active). Turning to `O=C1C(Cl)=C(Cl)C(=O)C(Cl)=C1Cl`, the AC50 was 20 µM (active). Take `N#CCCCCC#N`: the result was inactive. In the case of `C=CC(=O)OCC(CC)CCCC` (centres undefined), the AC50 was 20 µM (active).

In the case of `CC(C)COP(=O)(OCC(C)C)OCC(C)C`, the outcome was inactive. On to `O=c1c2ccccc2c(=O)c2c1cc(Cl)c1[nH]c3c([nH]c12)c(Cl)cc1c(=O)c2ccccc2c(=O)c13`, for which the result was inactive.

Regarding `CNC(=O)Oc1cc(C)c(SC)c(C)c1`, the result was inactive. Regarding `Nc1ccc(-c2ccc(N)c(N)c2)cc1N`, the AC50 was 20 µM (active). Turning to `c1ccc(Nc2ccc3ccccc3c2)cc1`, the AC50 was 30.7 µM (active). As to `CCCCCCCCCCCC#N`, the result was inactive. For the compound `COCC(=O)N(c1c(C)cccc1C)N1CCOC1=O`, the result was inactive. For the compound `CCCOC(=O)c1ccccc1C(=O)OCCC`, the result was inactive.

As to `CC(=O)/C=C/c1ccccc1`, the outcome was inactive.

Consider `O=c1[nH]c(Cl)c(Cl)cc1Cl`, for which the outcome was inactive. On to `CC1(C)[C@H](C(=O)O[C@H](C#N)c2cccc(Oc3ccccc3)c2)[C@@H]1C=C(Br)Br`, for which the AC50 was 7.51 µM (active) and 4.58 µM (active). As for `COc1ccc(CO)cc1`, the outcome was inactive.
